From PubChem
aSyn rescue: rescues yeast growth from alpha-synuclein toxicity; Yeast expressing alpha-synuclein, growth rescue, BacTiter-Glo, 24 h; AID 652106; Potency, µM (series often up to 46.1 µM), for inactives: top-dose growth rescue (activation), hits mostly activators; actives 0.14% (n = 370,000); also: % of control where 0% means no effect; nearly all actives have a fitted effect of over 65% in size
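Galactose-induced alpha-syn yeast (OD600=0.02, raffinose-pregrown) + pinned cpd, 24 hr, 30 deg C; growth by BacTiter-Glo luminescence. Growth restoration scores as activation.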
Abeta rescue: A-beta toxicity reversal in yeast. yeast expressing A-beta42, growth rescue, OD600, 48 h; response scale: 0% DMSO, 100% iron-clioquinol control. Potency, µM (doses to about 46.1 µM), usual class: activators. actives 0.063% (n = 410,000). AID 1347071; also: nearly all actives have a fitted effect of over 55% in size
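Yeast A-beta toxicity model in growth medium with pinned compounds, 48 h at 30 C; growth read as absorbance at 600 nm. Normalized to FeCl3/clioquinol equimolar mix (positive) and DMSO (negative).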
Mito fusion act: blocks mitochondrial division or promotes mitochondrial fusion; S. cerevisiae fusion-defective mutant growth rescue, CellTiterGlo 48 h; Potency, µM (titrated, usually from 46.1 µM), inactives show at the highest dose growth rescue (activation), usual class: activators; actives 0.23% (n = 320,000); also: % of control where 0% means no effect; nearly all actives have a fitted effect of over 45% in size
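S. cerevisiae fusion-defective temperature-sensitive mutants (e.g. fzo1-1, mgm1-5) grown 48 h at 37C in YPEG (ethanol/glycerol non-fermentable) medium with 23 nl compound per well; growth rescue read as CellTiterGlo luminescence.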
TDP-43 yeast inh: inhibitors of TDP-43 toxicity in yeast | TDP-43 expressing yeast growth rescue, BacTiter-Glo, 24 h | Potency, µM (series often up to 46.1 µM), for the others: top-dose growth rescue (activation), actives largely listed as activators | actives 1.8% (n = 410,000) | AID 652104; also: % of control where 0% means no effect; nearly all actives have a fitted effect of over 50% in size
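Readout is BacTiter-Glo luminescence of cell growth, so inhibitors register as activators. TDP-43-expressing yeast at OD600=0.02 in galactose medium, after raffinose pregrowth to mid-log, were incubated with compound for 24 hr at 30 deg C.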
FUS yeast rescue: suppressors of FUS proteinopathy in yeast; Potency, µM (highest dose often 76.6 µM), usual class: activators; AID 1347120; actives 0.24% (n = 390,000); S. cerevisiae FUS-expressing, growth rescue, OD600, 24 h;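 also: plate controls were DMSO vehicle for no effect and reference control for full effect; nearly all actives have a fitted effect of over 55% in size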
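FUS-expressing yeast, raffinose-pregrown, induced in 2% galactose minimal medium at OD 0.005; compounds in a dilution series, 24hr at 30C. Growth restoration read as absorbance at 600 nm. CP55940 positive control, DMSO negative.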
Starred values were filed as active, the others as inactive; i = inactive; ? = inconclusive; · = not tested or not shown; [ ] = another dose, or the depositor's remark. This is a sample that favours compounds with a hit; in the whole collection about 2.2% have one here. Calls follow the shape of the dose curve; as a rule, active = well fitted curve in the direction sought with a large enough effect; inconclusive = small, poorly fitted or top-dose-only effect, or another doubt; inactive = no such curve, though single readings can be large; an effect the other way counts as inactive or inconclusive. Potency is read from the fitted curve at half-maximal effect.

SMILES	aSyn rescue	Abeta rescue	Mito fusion act	TDP-43 yeast inh	FUS yeast rescue
COCC(=O)N1CCC(C(=O)NCC2COc3ccccc3O2)CC1 (stereo not given)	·	·	·	·	i
O=S(=O)(NCC(c1cccs1)S(=O)(=O)c1ccccc1)c1ccccc1 (stereo not given)	·	i	·	2.8µM*	i
Cc1c(Cl)cccc1Nc1nc(N)nc(CSc2nc3ccccc3s2)n1	-13%	i	8.9µM*	16µM*	?
S=c1[nH]c2ccccc2n1CCOc1ccccc1	13%	11µM*	-7%	?	i
Cc1ccccc1CN1CCCCC(NC(=O)Nc2ccccc2)C1=O (stereo not given)	·	·	·	·	i
COc1ccc(NC(=O)CCn2nc(-c3ccccc3OC)c3c(C)cc(C)nc32)cc1	·	i	·	14µM*	i
CCc1noc(C)c1C(=O)Nc1nc(-c2cccs2)cs1	-10%	i	27%	13µM*	i
COc1ccccc1C(=O)OCc1cc(=O)n2ccsc2n1	12%	i	·	16µM*	i
COc1ccccc1C(=O)n1ccc2ccc(-c3ccc4ccn(Cc5ccccc5)c4c3)cc21	·	·	·	·	i
COc1ccc(OC)c(NC(=O)Nc2ccc(O)c3ccccc23)c1	-3%	i	·	-32%	28µM*
Cc1ccccc1NC(=O)c1ccc(F)c(S(=O)(=O)N(C)C2CCCCC2)c1	·	?	·	16µM*	?
COc1ccc(/C=N/NC(=O)c2[nH]nc3c2CCc2ccccc2-3)cc1OC	-3%	?	7%	0%	i
O=C(CCCCCN1C(=O)[C@@H]2Cc3ccccc3CN2C1=O)Nc1cccc(F)c1	8%	i	13µM*	-2%	i
Cc1nn(-c2ccccc2)c(Cl)c1CN(C(=O)CCl)c1ccc(Cl)cc1	-35%	i	-1%	20µM*	·
CC(=O)N1CCN(C(=O)c2cccc(S(=O)(=O)N3CCN(c4ccc(F)cc4)CC3)c2)CC1	0%	i	-1%	8%	i
COC(=O)[C@@H](C)NC(=O)C(Cc1ccc2c(c1)OCO2)NC(C)=O (stereo not given in full)	·	·	·	·	i
OC(c1ccccc1)c1nc(-c2ccc3c(c2)OCO3)cs1 (stereo not given)	11µM*	i	·	20µM*	i
c1ccc(Sc2ncnc3ccccc23)cc1	9%	i	-20%	13µM*	i
O=C(Nc1nc(-c2ccccn2)cs1)c1ccc(Cl)s1	-15%	i	1%	?	i
Cc1c([C@H]2[C@@H](CC#N)C2(C)C)c2ccccc2n1C	4%	i	12%	16%	i
CCCCN(C(=O)CSc1nn(-c2ccc(F)cc2)c(=S)s1)c1c(N)n(CCCC)c(=O)[nH]c1=O	-4%	i	-4%	-17%	7.1µM*
CN1c2ccccc2Oc2nnc(N3CCN(Cc4ccccc4)CC3)cc21	0%	i	29%	-11%[9.22 µM]	i
Cc1oc2c(c1C(=O)N1CCC(C)CC1)C(=O)c1ccccc1C2=O	8%	i	-5%	13µM*	i
CCOC(=O)C1CCN(C(=O)c2cc(C(C)(C)C)nn2Cc2ccccc2)CC1	3%	i	-4%	13%	i
COCCN(C(=O)c1ccco1)c1nnc(-c2ccc(F)cc2)s1	-8%	i	25%	?	?
SMILES	aSyn rescue	Abeta rescue	Mito fusion act	TDP-43 yeast inh	FUS yeast rescue
Cc1cc(Br)c(OCc2ccc(C(=O)N/N=C3\CC4CC=CC34)cc2)c(Br)c1 (stereo not given)	10%	i	?	25µM*	i
C/C(C=NNC(=O)CSc1nnc(-c2ccccc2)n1-c1ccc(C)cc1)=C\c1ccco1	·	·	·	·	i
COc1ccc(C(c2nnnn2C2CCCCC2)N2CCN(c3ccc(OC)cc3)CC2)cc1 (stereo not given)	12%	i	?	1%	?
Cc1ccc(C2CC2C(=O)NNC(=S)Nc2cccc(Cl)c2)cc1 (stereo not given)	-2%	i	10%	14µM*	?
O=C(CSc1nccn1-c1ccc(Cl)cc1)Nc1ccc(Cl)c(Cl)c1	·	i	·	0%	i
COc1ccc(OC)c(-c2csc(NC(=O)Cc3ccccc3OC)n2)c1	-19%	i	28%	10µM*	i
CC(=O)N1N=C(c2ccc(Br)cc2)CC1c1cn(C)c2ccccc12 (stereo not given)	?	i	24%	25µM*	·
O=C(OCc1cn(Cc2ccc(F)cc2F)nn1)N1CCCC1	·	·	·	·	i
COc1ccc(OC(=O)c2ccncc2)cc1	6%	i	-3%	27%	i
CC(C)=NOC(=O)c1ccc(-c2ccccc2)cc1	-8%	i	?	22µM*	·
CC1(C)N=C(SCC(=O)Nc2ccccc2)C(c2ccc(Cl)cc2)=N1	0%	i	0%	18µM*	i
CC1CCN(C2=NC(=O)/C(=C/c3ccccc3F)S2)CC1	8%	i	-20%	13µM*	i
O=C(O)c1ccccc1N=Nc1ccc(O)cc1	-8%	i	·	22%	i
COc1ccc(-c2csc(NC(=O)CSCC(=O)Nc3cc(C)on3)n2)cc1	5%	i	-1%	35%	·
CCCCCCCCN1C(=O)[C@H](CC(=O)N2CCOCC2)C[C@@]2(C(=O)OCC)CCCC=C12	20%	i	·	22%	11µM*
Cc1cccc(N2CCN(S(=O)(=O)c3ccc4c(c3)NC(=O)C(C)S4)CC2)c1C (stereo not given)	-4%	i	11µM*	?	i
CC(=O)c1ccc(NC(=O)c2ccc(CSc3ccccc3)o2)cc1	-6%	i	?	16µM*	i
O=[N+]([O-])c1cc(S(=O)(=O)Nc2ccccc2)ccc1N1CCN(c2ccccc2)CC1	1%	i	20µM*	15%	i
CC1(Cc2ccccc2OC(F)(F)F)C(=O)Nc2ccc(-c3ccsc3)cc21 (stereo not given)	-61%	i	·	20µM*	i
CC(=O)OCc1nc2sc3c(c2c(=O)[nH]1)CCCC3	-2%	i	0%	8%	i
CC1CCN(CC(=O)Nc2ccc(S(=O)(=O)N3C(C)CCCC3C)cc2)CC1 (stereo not given)	6%	i	-6%	12%	i
COc1ccc2[nH]c(=O)c3c(c2c1)OC(C)(C)C=C3	-2%	i	0%	7%	i
COc1cc2c(cc1OC)CN(C(=O)c1ccco1)CC2	0%	i	-3%	-9%	?
COc1ccc(-c2cc(-c3nnc(SCC(=O)NC4CCCCC4)n3N)[nH]n2)cc1	·	·	·	·	i
